Hits are enriched below; roughly 10% of the tested compounds scored in any of these assays.
KB-V1 MDR tox – qHTS assay for MDR1-selective chemotherapeutics: Primary screen using the drug-selected MDR subline cells KB-V1 | KB-V1 MDR cells viability, CellTiter-Glo, 72 h | Potency, µM (titrated, usually from 46.1 µM), actives largely listed as cytotoxic | hit rate 3.4% among 400,000 | AID 1347076, 2019; also: nearly all actives have a fitted effect of over 60% in size
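In this primary screen, KB-V1 cells overexpressing P-gp are incubated with library compounds (lowest to highest concentration) for 72 h at 37 degrees C before a luminescent ATP viability read.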
RORgamma inh – qHTS for inhibitors of ROR gamma transcriptional activity; AID 2551, 2010; Drosophila S2 Gal4-RORgamma UAS-luciferase reporter, 20 h; Nuclear receptor ROR-gamma (Mus musculus), P51450; hit rate 5.4% among 310,000; Potency, µM (doses to about 53.6 µM), usual class: inhibitors; also: nearly all actives have a fitted effect of over 60% in size
Target sequence (P51450 whole entry, looked up, the tested form may be a part): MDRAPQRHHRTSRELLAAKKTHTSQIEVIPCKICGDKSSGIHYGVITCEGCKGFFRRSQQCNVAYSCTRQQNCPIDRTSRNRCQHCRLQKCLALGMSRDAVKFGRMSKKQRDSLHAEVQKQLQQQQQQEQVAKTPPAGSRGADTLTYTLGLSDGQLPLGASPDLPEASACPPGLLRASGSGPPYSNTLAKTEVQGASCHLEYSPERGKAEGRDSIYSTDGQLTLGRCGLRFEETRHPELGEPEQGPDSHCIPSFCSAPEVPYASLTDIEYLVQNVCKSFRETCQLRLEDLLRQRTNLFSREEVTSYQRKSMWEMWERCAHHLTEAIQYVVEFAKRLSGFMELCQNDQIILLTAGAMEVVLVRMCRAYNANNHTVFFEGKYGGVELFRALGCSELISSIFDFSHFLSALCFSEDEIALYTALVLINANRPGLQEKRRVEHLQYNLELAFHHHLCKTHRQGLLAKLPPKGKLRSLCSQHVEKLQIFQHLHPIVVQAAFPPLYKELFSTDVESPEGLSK
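Using a luciferase readout, inhibitors were identified by reduced reporter activity in Drosophila cells coexpressing a copper-inducible Gal4–ROR gamma fusion and UAS-driven Photinus luciferase, incubated 20 hr after 700 uM copper sulfate.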
KB-3-1 tox – qHTS assay for MDR1-selective chemotherapeutics: Primary screen using the parental adenocarcinoma cell KB-3-1. AID 1347075, 2019. Potency, µM (titrated, usually from 46.1 µM), most hits filed as cytotoxic. KB-3-1 viability, CellTiter-Glo ATP luminescence, 72 h. hit rate 1.4% among 400,000; also: nearly all actives have a fitted effect of over 60% in size
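Parental KB-3-1 viability, qHTS format: 72 h compound exposure, 37 °C; CellTiter-Glo; media-only wells and DMSO plates as controls; concentration-effect fits on corrected data.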
MCF10A rereplic – A quantitative high throughput screen for small molecules that induce DNA re-replication in MCF 10a normal breast cells; hit rate 2.9% among 350,000; Potency, µM (top dose mostly 46.1 µM), most hits filed as activators; MCF 10A DNA re-replication, Hoechst nuclear intensity, 48 h; also: nearly all actives have a fitted effect of over 50% in size
Gal4-VP16 FLuc – VP16 counterscreen qHTS for inhibitors of ROR gamma transcriptional activity. Drosophila S2 Gal4-VP16 UAS-luciferase, luminescence, 20 h. Potency, µM (top dose mostly 53.6 µM), actives largely listed as inhibitors. hit rate 3.5% among 310,000. AID 2546, 2010;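 also: Gal4-VP16 expression switched on by copper sulfate through the metallothionein promoter; nearly all actives have a fitted effect of over 50% in size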
SW480 rereplic – A quantitative high throughput screen for small molecules that induce DNA re-replication in SW480 colon adenocarcinoma cells. SW480 DNA re-replication, Hoechst DNA content imaging, 48 h. Potency, µM (titrated, usually from 46.1 µM), actives largely listed as activators. hit rate 1.8% among 340,000. AID 624297, 2012; also: nearly all actives have a fitted effect of over 55% in size
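DNA re-replication was detected as more nuclei of elevated Hoechst intensity after 48 hr exposure to compound (23 nL pinned per well of 250 cells).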
A number is an active result; . = inactive; ? = inconclusive; / = not tested or not shown; [ ] = dose if it differs, or a comment. Calls follow the shape of the dose curve; as a rule, active = well fitted curve in the direction sought with a large enough effect; inconclusive = small, poorly fitted or top-dose-only effect, or another doubt; inactive = no such curve, though single readings can be large; an effect the other way counts as inactive or inconclusive.

SMILES	KB-V1 MDR tox	RORgamma inh	KB-3-1 tox	MCF10A rereplic	Gal4-VP16 FLuc	SW480 rereplic
CC(=O)NS(=O)(=O)c1ccc(NC(=O)c2cc(-c3ccc(C)cc3)nc3ccccc23)cc1	.	?	.	.	.	.
CN(C)Cc1csc(Nc2ccc(C(F)(F)F)cn2)n1	.	/	.	/	/	/
CC(C)N(Cc1ccccc1)C(=O)C1CCCN(c2ncnc3onc(-c4ccc(F)cc4)c23)C1 (centres undefined)	?	/	.	/	/	/
N#Cc1c(SCC(=O)Nc2nccs2)nc2c(c1-c1ccco1)CCCC2	.	10µM	.	.	.	?
CCc1ccc2oc(-c3ccc(C)c(NC(=O)Cc4ccccc4)c3)nc2c1	.	/	.	/	/	/
Cc1ccc(NC(=O)C(=O)NCC(c2cccnc2)N2CCN(Cc3ccccc3)CC2)cc1C (centres undefined)	.	/	.	/	/	/
Cc1ccccc1NC(=S)NCCc1ccccc1	16µM	.	.	?	.	?
c1nc(NC2CCNCC2)c2cc(-c3ccoc3)ccc2n1	/	.	/	/	.	/
Cc1ccc(/C=N/Nc2nncn2N)cc1	.	?	.	?	13µM	?
Oc1cccc(/C=N/Nc2cc(N3CCOCC3)nc(N3CCOCC3)n2)c1	?	.[10 µM]	.	?	.	5.8µM
O=c1[nH]c(=S)[nH]c2sc3c(c12)CCCCCC3	.	14.1µM	.	?	?	.
CCOc1ccc(C(NC(C)=O)c2cc(Cl)c3cccnc3c2O)cc1 (centres undefined)	.	/	.	/	/	/
Cc1cccc(C)c1Cn1c(C)c(C(=O)NCc2ccc(C#N)cc2)sc1=O	18µM	/	?	/	/	/
CCN=c1scc(-c2ccco2)n1/N=C/c1ccc(O)cc1	.	0.1µM	.	23µM	0.5µM	.
CC(C)(C)c1ccc(C(=O)NCCOc2ccccc2F)cc1	.	7.1µM	.	.	6.3µM	.
CCCN(C(=O)Cn1ncc2c1-c1ccccc1OC2)c1cccc(C)c1	.	/	.	/	/	/
COc1cccc(C(=O)Nc2nnc(-c3ccc(Cl)cc3)o2)c1	.	?	.	.	1.6µM	.
CC1=CC(C)(C)Nc2ccc(OC(=O)C(Cc3ccccc3)N3C(=O)c4ccccc4C3=O)cc21 (centres undefined)	.	?	.	?	.	.
Cc1ccc(CSCCNC(=O)CSCc2ccc([N+](=O)[O-])cc2)cc1	.	.	.	.	.	.
CCOc1ccc(C2C(C(=O)OC)=CN(CCOC)C=C2C(=O)OC)cc1	?	.	.	.	.	?
O=C(COc1cccnc1[N+](=O)[O-])Nc1ccccc1Sc1ccccc1	13µM	.	.	.	.	.
CCC(C)(C)C1CCC2(CC1)NC(=O)N(CC(=O)NCCOc1ccccc1)C2=O (centres undefined)	?	/	?	.	/	.
O=C(N/N=C/c1cc(Cl)cc([N+](=O)[O-])c1O)C1CC1	?	0.631µM	?	.	2µM	.
CCOc1ccc(-n2c(=O)c3c(C)c(C)sc3n(CC(=O)C(C)(C)C)c2=O)cc1	.	/	.	/	/	/
CSc1nnc(-c2ccccc2SC)o1	.	.	.	.	.	.
SMILES	KB-V1 MDR tox	RORgamma inh	KB-3-1 tox	MCF10A rereplic	Gal4-VP16 FLuc	SW480 rereplic
Cc1noc(C)c1-c1cncnc1NCc1ccccc1	/	.	/	/	.	/
COc1ccccc1NC(=O)c1ccc([N+](=O)[O-])o1	.	/	?	?	/	7.3µM
CCc1c(C)nc2ncnn2c1Nc1ccc(C(C)=O)cc1	.	?	.	.	.	?
COC(=O)c1sccc1NC(=S)Nc1ccc(F)cc1	.	12.6µM	.	.	?	.
Cc1ccc2cc(COC(=O)C3CCCO3)c(=O)[nH]c2c1 (centres undefined)	11.6µM	.	?	.	.	.
C/C(Cn1nnc([N+](=O)[O-])n1)=N\NC(=O)c1ccccc1	.	10µM	.	.	?	.
CSc1nc(N(C)NC(=O)c2ccccc2)c2ccccc2n1	1.2µM	.	1µM	1.6µM	.[0.365 µM]	?
Cc1ccc(-c2[nH]ncc2CNCc2ccc(CN(C)C)cc2)cc1	.	/	.	/	/	/
O=C(NC(=S)Nc1ccc(Br)cn1)c1cncc(Br)c1	.	0.501µM	.	.	.	.
CC(O)CNCCNCc1c(OCc2ccccc2)ccc2ccccc12 (centres undefined)	.	?	.	?	22.4µM	.
COc1ccc(C2=C(C)C(N3CCC(C(=O)NCc4ccco4)CC3)=NS2(=O)=O)cc1	.	/	.	/	/	/
O=C1CCC=C1C(O)c1ccc2c(c1)OCO2 (centres undefined)	/	.	/	/	.	/
CCOC(=O)C1=C(C)N(CCCCCC(=O)O)C(=O)NC1c1ccc(Cl)cc1 (centres undefined)	?	.	.	.	.	.
CCn1cc(C(=O)NC(=S)Nc2ccccc2Br)cn1	.	7.1µM	.	.	10µM	.
NC(=S)NN=C1c2cc(S(=O)(=O)N3CCOCC3)ccc2-c2ccc(S(=O)(=O)N3CCOCC3)cc21	.	.[10 µM]	.	.	.	.
COc1ccc(CNC(=S)Nc2ccc3nc(N4CCN(C)CC4)cc(C)c3c2)cc1	.	.	.	?	.	.
Cc1ccc(-n2nnnc2-c2cnn(-c3ccc(F)cc3)c2C(F)(F)F)cc1	?	?	?	.	22µM	.
CC(C)NC(=O)C1CCCN(S(=O)(=O)c2ccc3c(ccn3C)c2)C1 (centres undefined)	.	/	.	/	/	/
COC(=O)[C@@]1(Cc2ccc(OC)cc2)[C@H]2c3cc(C(=O)N4CCCC4)n(Cc4ccc(C)c(F)c4F)c3C[C@H]2CN1C(=O)c1ccccc1	7.3µM	.	?	/	.	/
COc1ccc(N=C(C)C2=C(O)c3ccccc3C2=O)cc1	?	.	.	.	?	.
CCCCNC(=S)N(C)/N=C/c1ccc(OCc2ccc(C(=O)OC)cc2)c(OC)c1	13µM	.	.	?	.	.
CC1CCN(c2ccccc2NC(=S)NC(=O)C(C)(C)C)CC1	.	1.6µM	.	?	?	.
O=C(CCc1nc2ccccc2c(=O)[nH]1)NNC(=O)c1cccc(Cl)c1	?	/	.	.	/	29µM
CN(C)S(=O)(=O)c1ccc(NC(=O)Cn2nc(-c3ccc4c(c3)OCCO4)ccc2=O)cc1	?	/	?	.	/	18.4µM
O=C(N/N=C/c1ccc(-c2cccc(C(F)(F)F)c2)o1)c1ccccc1O	.	0.282µM	?	?	0.562µM	.
COc1ccccc1NC(=O)N(C)C[C@@H]1OCc2cnnn2CCCC(=O)N([C@@H](C)CO)C[C@H]1C	.	/	.	/	/	/
